Assay results: PubChem BioAssay (Tox21)
Inconclusive results are not listed. A number with no mark means an inactive call. Active and inactive are the calls of the source. Calls follow the shape of the dose curve; as a rule, active = well fitted cell-killing curve with a large enough effect in the repeat runs; inconclusive = weak or mixed curves, or effect the other way; inactive = flat fitted curve, though single readings scatter.

assay: qHTS RealTime-Glo MT Cell Viability Assay in HepG2 cells - 0 hour (AID 1224889); conditions: RealTime-Glo luminescence; series mostly up to 76.8 µM; activity change, negative = cytotoxicity: at the top concentration; also: nearly all actives have a fitted effect of over 50% in size
Excerpt: U.S. Tox21 Program National Center for Advancing Translational Sciences [NCATS] NIH Chemical Genomics Center [NCGC] U.S. Environmental Protection Agency [EPA] National Institutes of Environmental Health Sciences [NIEHS] National Toxicology Program [NTP] U.S. Food and Drug Administration [FDA] Tox21 Assay Overview: Measure of cell viability is critical in the cell-base assay. Analysis of cell viability is necessary for the characterization of cell responses to cytotoxic drugs and environmental stress. A RealTime-Glo MT Cell Viability Assay to monitor cell viability in real time of continues cell culture during 40 hours of compound treatment was used to screen Tox21 10K library compounds in HepG2 cells. The RealTime-Glo MT Cell Viability Assay is a nonlytic, homogeneous, bioluminescent method to measure cell viability in real time using a simple, plate-based method. The assay involves adding NanoLuc luciferase and a cell-permeant prosubstrate to cells in culture. Viable cells reduce the proprietary prosubstrate to generate a substrate for NanoLuc luciferase. This substrate diffuses from cells into the surrounding culture medium, where it is rapidly used by the NanoLuc Enzyme to produce a luminescent signal. The signal correlates with the number of viable cells, making the assay well suited for cytotoxicity studies.
Tox21 Assay Protocol Summary: The mixture of HepG2 cell suspension and reagents were dispensed at 600cells/6 ul/well in 1536-well tissue culture treated black solid bottom plates using a Multidrop dispenser. After the assay plates were incubated at a 37 C/5% CO2 incubator for 5 hours, 23 nL of compounds dissolved in DMSO, positive and negative controls was transferred to the assay plate by a pintool work station. The plates were incubated at 37 C for 40 hours. The luminescence intensity were measured at 0h, 8h, 16h, 24h, 32h and 40h time points using ViewLux plate reader during compound treatment.
% is scaled to controls: 0 for no effect and ±100 for the full control effect; potency is read from the fitted curve at half-maximal effect.

Compound | activity change, negative = cytotoxicity | Potency
Oc1c(Cl)cc(Cl)c2cccnc12 | -2.19% [at 35.3 µM] | 
CCc1cc(Cc2cc(CC)cc(C(C)(C)C)c2O)c(O)c(C(C)(C)C)c1 | 4.82% | 
CC(C)(C)CC(C)(C)c1ccc(OCCOCC[N+](C)(C)Cc2ccccc2)cc1 |  | inactive
Cc1ccc(-n2nc(C(C)(C)C)cc2NC(=O)Nc2ccc(OCCN3CCOCC3)c3ccccc23)cc1 | -0.156% [at 35.3 µM] | 
CC(=O)N1CCN(c2ccc(OC[C@H]3CO[C@](Cn4ccnc4)(c4ccc(Cl)cc4Cl)O3)cc2)CC1 |  | 24.5 µM (active)
CC(C)CCCCCCCCCCCCCCC(=O)O | -5.57% | 
O=C(OCC1CO1)C1CCCCC1C(=O)OCC1CO1 (stereo not given) | -4.59% | 
O=C(Nc1ccc(Oc2ccc(Cl)cc2)c(Cl)c1)c1cc(I)cc(I)c1O | -4.04% [at 35.3 µM] | 
CCC(C)(C)C1CCCCC1OC(C)=O (stereo not given) | -0.509% | 
N=C1C=CC(=C(c2ccc(N)cc2)c2ccc(N)cc2)C=C1 | -24.9% | 
CCCCCCCCCCn1cc[n+](CCCCCCCCCC)c1C | 1.74% | 
O=[N+]([O-])c1ccccc1Nc1ccccc1 | -2.68% | 
O=C(c1ccc(F)cc1)C1CCN(CCn2c(=O)[nH]c3ccccc3c2=O)CC1 | -1.81% [at 35.3 µM] | 
Cc1[nH]nc2c1N=C(c1ccccc1Cl)c1cc([N+](=O)[O-])ccc1N2 | -3.86% | 
Cc1ccc(O)c(C(C)(C)C)c1 |  | inactive
O=c1[nH]cnc2nc[nH]c12 | -2.57% [at 35.3 µM] | 
Oc1ccc(N=Nc2ccccc2)cc1 | 15.5% | 
CC1=C(/C=C/C(C)=C/C=C/C(C)=C/C=O)C(C)(C)CCC1 | -1.12% | 
O=C(Nc1cccc([N+](=O)[O-])c1)c1cc2ccccc2cc1O | -9.61% | 
CCCCCCCCOC(=O)c1ccc(O)cc1 |  | inactive

Compound | activity change, negative = cytotoxicity | Potency
Nc1ccccc1O | -1.27% | 
Cc1onc(-c2c(Cl)cccc2Cl)c1C(=O)N[C@@H]1C(=O)N2[C@@H]1SC(C)(C)[C@@H]2C(=O)O | -2.06% [at 35.3 µM] | 
CC(C)(C)C(=O)OCOC(=O)[C@@H]1N2C(=O)[C@@H](NC(=O)[C@H](N)c3ccccc3)[C@H]2SC1(C)C | 3.59% [at 35.3 µM] | 
CC(C)(C)C1CCC(CC2=C(O)c3ccccc3C(=O)C2=O)CC1 (stereo not given) | -14.7% [at 35.3 µM] | 
NNC(=O)c1cccc(C(=O)NN)c1 | -1.38% | 
NC(=NCCCCCCN=C(N)/N=C(\N)Nc1ccc(Cl)cc1)/N=C(\N)Nc1ccc(Cl)cc1 |  | inactive
CCCCCCCCCCCCc1ccc(O)cc1 | 3.46% | 
C=CC(=O)OCCn1c(=O)n(CCOC(=O)C=C)c(=O)n(CCOC(=O)C=C)c1=O | 5.58% | 
COc1cc(/C=C/C(=O)O[C@H]2CC[C@]34C[C@]35CC[C@]3(C)[C@@H]([C@H](C)CCC=C(C)C)CC[C@@]3(C)[C@@H]5CC[C@H]4C2(C)C)ccc1O | 8.31% [at 35.3 µM] | 
Clc1ccc2n[nH]nc2c1 | 5.24% | 
C[C@@H]1C[C@H]2[C@@H]3CCC4=CC(=O)C=C[C@]4(C)[C@@]3(Cl)[C@@H](O)C[C@]2(C)[C@@]1(OC(=O)c1ccco1)C(=O)CCl | -5.03% [at 35.3 µM] | 
O=c1cc(-c2ccc(O)cc2)oc2cc(O)cc(O)c12 |  | inactive
CCCCCCCC/C=C/CCCCCCCC1=NCCN1CCO | 27.9% | 
CCN(CC)CCNC(=O)c1c(C)[nH]c(/C=C2\C(=O)Nc3ccc(F)cc32)c1C | -3.01% [at 35.3 µM] | 
Nc1ccc2c3c(cccc13)-c1ccccc1-2 | 5.95% | 
CCCCN(CCCC)c1ccc(C(=O)c2ccccc2C(=O)O)c(O)c1 | -15% | 
CN(C)[C@@H]1C(=O)C(C(N)=O)=C(O)[C@@]2(O)C(=O)C3=C(O)c4c(O)ccc(Cl)c4[C@@H](O)[C@H]3C[C@@H]12 | 0.928% [at 35.3 µM] | 
CC[C@H]1O[C@]2(CC[C@@H]1C)C[C@@H]1C[C@@H](C/C=C(\C)C[C@@H](C)/C=C/C=C3\CO[C@@H]4[C@H](O)C(C)=C[C@@H](C(=O)O1)[C@]34O)O2 | -16.2% | 
CCCCCCCCOc1ccccc1C(=O)Nc1ccc(C(=O)OCC[N+](C)(CC)CC)cc1 | 1.61% [at 35.3 µM] | 
Clc1ccc2cc3ccccc3cc2c1 | 6.35% | 
